Sampled rows, rich in hits. Any-hit rate of the full collection: about 3.1%.
OvCa metastasis = blocks SKOV3ip1 adhesion and invasion in omental model; SKOV3ip1-GFP adhesion/invasion on 3D omental model, fluorescence; Potency, µM (top dose mostly 45.8 µM), inactives show at the top dose activity change, negative = inhibition, usual class: inhibitors; actives 0.1% (n = 46,000); AID 1963576;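 also: plate controls were DMSO wells for no effect and tomatine positive control wells for full effect; nearly all actives have a fitted effect of over 65% in size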
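qHTS, 4-pt dose (0.36-46 umol/L); SKOV3ip1-GFP, 1,200 cells/well, no FBS; primary omental fibroblast/mesothelial co-culture 48 h pre-grown; 2 h RT + 16 h 37 C; PBS wash, 4% PFA; GFP count 488/509 nm.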
p53null 32C tox = kills p53 null cells at the permissive temperature. Potency, µM (top dose mostly 46.1 µM), for inactives: at the top dose activity change, negative = cytotoxicity, usual class: cytotoxic. H1299-neo p53 null cells, ATP luminescence, 24 h, 32C. AID 903. actives 0.62% (n = 55,000);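 also: 0% = DMSO only and -100% = full killing by 100 µM tamoxifen; nearly all actives have a fitted effect of over 55% in size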
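H1299-neo (p53 null) cells, 600/well, treated 24 h at 32C with compound up to 46 uM; ATPlite luminescence viability, normalized to DMSO and 100 uM tamoxifen; AC50 by Hill fit.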
p53null 39C tox = selectivity test: cytotoxicity in p53 null cells, nonpermissive temperature | actives 0.97% (n = 55,000) | Potency, µM (top dose mostly 46.1 µM), without a hit: top-dose activity, negative = cell killing, actives largely listed as cytotoxic | H1299 p53-null (neo) cells, 39C, ATPlite viability, 24 h | AID 904;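 also: 0% = DMSO only and -100% = full killing by 100 µM tamoxifen; nearly all actives have a fitted effect of over 50% in size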
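Concentration-response (up to 46 uM) was run for 24 h at the nonpermissive 39C on H1299-p53A138V or H1299-neo cells. ATP content was measured with ATPlite luminescence. AC50 values were Hill-modeled after normalizing between DMSO and 100 uM tamoxifen killing.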
S16 viability = toxic to S16 Pmp22-F2sN Schwann cells; S16 Pmp22-F2sN Schwann cells viability, CellTiter-Glo, 24 h; Potency, µM (top dose mostly 57.5 µM), inactives show at the top dose activity change, negative = cytotoxicity, hits mostly cytotoxic; actives 0.48% (n = 43,000); also: nearly all actives have a fitted effect of over 65% in size
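S16 Schwann cells carrying the Pmp22-F2sN reporter, seeded in 1536-well format, were exposed to library compounds for 24 h at 37C. Viability was read as CellTiter-Glo luminescence after 15 min at room temperature.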
mTORC1 inh = mTORC1 pathway inhibition measured by phospho-rpS6; AID 493208; actives 0.78% (n = 44,000); Tsc2-/- p53-/- MEF, phospho-rpS6 immunofluorescence/PI, 24 h; Potency, µM (titrated, usually from 38.3 µM), inactives show at the top dose activity change, negative = inhibition, usual class: inhibitors;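 also: plate controls were DMSO for no effect and rapamycin for full effect; nearly all actives have a fitted effect of over 50% in size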
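Read-out: phospho-S6 Alexa-488 intensity over PI intensity per well, scored as % active cells using thresholds from rapamycin (7.5 nM) and DMSO controls. Tsc2-/-, p53-/- MEFs exposed to compound for 24 h; PI cell count recorded as viability.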
PMP22 txn prim = PMP22 gene transcription modulation; S16 Pmp22-F2sN Schwann cells (luciferase reporters placed in the Pmp22 gene), FLuc/NLuc coincidence luminescence, 24 h; Potency, µM (top dose mostly 57.5 µM), inactives show top-dose activity change, negative = inhibition, hits mostly inhibitors; actives 2% (n = 43,000); AID 1508649; active = clear falling dose curves in both reporters; inconclusive = both reporters move, but less clearly or upward; inactive = either reporter flat; the % is the NLuc reporter signal
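qHTS, 1536-well. Cells seeded, compounds added by pin tool, 24 h 37C. Nano-Glo reagent 1 (lysis/FLuc), 10 min RT, read; Stop&Glo, 10 min RT, read NLuc.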
* = called active by the depositor; i = inactive; u = inconclusive; x = no result shown. Unless noted, calls follow the shape of the dose curve; as a rule, active = well fitted curve in the direction sought with a large enough effect; inconclusive = small, poorly fitted or top-dose-only effect, or another doubt; inactive = no such curve, though single readings can be large; an effect the other way counts as inactive or inconclusive. Unless noted, % is scaled to controls: 0 for no effect and ±100 for the full control effect; potency is read from the fitted curve at half-maximal effect.

SMILES | OvCa metastasis | p53null 32C tox | p53null 39C tox | S16 viability | mTORC1 inh | PMP22 txn prim
Cc1cccn2c(=O)cc(COc3cccc(NC(=O)COc4ccc(F)cc4)c3)nc12 | 1% | 13µM* | 13µM* | u | 13% | u
CC1=C2C[C@@H]3[C@@H](CC=C4C[C@@H](O)CC[C@@]43C)[C@@H]2CC[C@]12O[C@H]1C[C@H](C)CN[C@H]1[C@H]2C | 20% | x | x | x | x | x
CC(C)(O)C=CC(=O)[C@](C)(O)[C@H]1[C@H](O)C[C@]2(C)[C@@H]3CC=C4[C@@H](C=C(O)C(=O)C4(C)C)[C@]3(C)C(=O)C[C@@]12C | 1µM* | x | x | x | x | x
CC1=C(O)C(=O)C=C2C1=CC=C1[C@@]2(C)CC[C@@]2(C)[C@@H]3C[C@](C)(C(=O)O)CC[C@]3(C)CC[C@]12C | 4.2µM* | x | x | x | x | x
CCOC(=O)c1ccc(N2C(=O)c3n[nH]c(-c4cccs4)c3C2c2ccc(Cl)cc2Cl)cc1 (centres undefined) | i | u | 18µM* | u | u | u
CCCCNc1ccncc1S(=O)(=O)NC(=O)NC(C)C | x | -6% | 13% | x | x | x
CC(C)[C@]12O[C@@H]1[C@@H]1O[C@]13[C@]1(O[C@H]1C[C@@H]1C4=C(CC[C@@]13C)C(=O)OC4)[C@H]2O | -2% | x | x | x | x | x
Cc1ccc2oc(=O)c(-c3nc4ccc(C)cc4[nH]3)cc2c1 | -25% | -29% | 20µM* | -8% | -9% | -10%
COc1ccc(NC(=O)CCc2nc(C3=CCN(Cc4cccc(Cl)c4)CC3)no2)cc1OC | i | 3% | 17% | -21% | 0% | -19%
CC(=CCCC1=CCC(C2=CC(=O)OC2O)OC1O)CCC1=C(C)CCCC1(C)C (centres undefined) | -3% | x | x | x | x | x
Cc1c(N)nc([C@H](CC(N)=O)NC[C@@H](N)C(N)=O)nc1C(=O)N[C@H](C(=O)N[C@@H](C)[C@H](O)[C@@H](C)C(=O)N[C@@H](C(=O)NCCc1nc(-c2nc(C(=O)NCCC[S+](C)C)cs2)cs1)[C@@H](C)O)C(O[C@H]1O[C@H](CO)[C@H](O)[C@@H](O)[C@@H]1O[C@H]1O[C@H](CO)[C@@H](O)[C@H](OC(N)=O)[C@H]1O)c1cnc[nH]1 (some centres undefined) | -27% | x | x | x | x | x
COc1ccc(NC(=O)CCn2cnc3onc(-c4ccc(F)cc4)c3c2=O)cc1OC | i | 18% | 0% | u | u | 11µM*
COc1ccc2nc(N3CCN(C(=O)CS(=O)(=O)c4ccc(C)cc4)CC3)sc2c1 | -1% | 10µM* | 85% | u | -7% | u
CCOC(=O)c1ccc(N2C(=O)c3n[nH]c(-c4cccs4)c3C2c2ccc(C(C)(C)C)cc2)cc1 (centres undefined) | 8% | 33% | u | -1% | -2% | u
CCCCNC(=O)c1cc(-c2cccnc2)nc2ccc(S(=O)(=O)NCCCC)cc12 | -3% | -9% | -2% | 25µM* | u | u
COc1ccc(C(=O)Nc2ccc(Cl)cc2C(=O)c2ccccc2)c(OC)c1 | -4% | 1% | 20% | 22% | -18% | -16%
O=C(NCCSc1c(-c2ccc(F)cc2)[nH]c2ccccc12)c1ccc(S(=O)(=O)N2CCOCC2)cc1 | u | 10% | 13% | u | 15µM* | u
CCOc1ccc(N(C(C)C(=O)Nc2cc(Cl)ccc2OC)S(C)(=O)=O)cc1 (centres undefined) | u | 12% | 46% | u | 7.4µM* | u
CC(C)(C)c1cc(C=C(C#N)C#N)cc(Br)c1O | -4% | x | x | x | x | x

Compound activity (PubChem BioAssay)
